From the supplement of paper PMC6555819

Legend:
Experiment in all cases: PBM binding z-score (relative to random genomic background probes); higher = stronger binding; sequences stand for … in GC…GCGATTGACAGCGTAGAATGAAGG
[1] = test system: RARb homodimer (NR concentration 270 nM)
Method in brief: (§1)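 Antibodies against each partner of ligand-free nuclear receptor dimers (one per run) detected binding on custom Agilent 4×180K protein-binding microarrays after 1 h incubation. The double-stranded probes had 34-nt variable regions carrying direct-repeat seeds, single-nucleotide variants, half-site ablations and random human genomic background sequences. Binding z-scores, from regression-normalized fluorescence, use the random background probes as reference.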

[2] = test system: RARg:RXRa (NR concentration 270 nM, RXRa partner concentration 90 nM)
Method in brief: as §1

[3] = test system: RARg homodimer (NR concentration 270 nM)
Method in brief: as §1

[4] = test system: RXRa DBDmut IVT, anti-RXR (DBD mutation: RXRa K156A/R161A, NR concentration 90 nM)
Method in brief: as §1

[5] = test system: RXRa homodimer (NR concentration 180 nM)
Method in brief: as §1

[6] = test system: THRa:RXRa (NR concentration 90 nM, RXRa partner concentration 90 nM)
Method in brief: as §1

[7] = test system: THRa homodimer (NR concentration 90 nM)
Method in brief: as §1

[8] = test system: VDR homodimer (NR concentration 270 nM)
Method in brief: as §1

Sequence | PBM binding z-score [1] | PBM binding z-score [2] | PBM binding z-score [3] | PBM binding z-score [4] | PBM binding z-score [5] | PBM binding z-score [6] | PBM binding z-score [7] | PBM binding z-score [8]
CCTTACGCGTCAAGGTTATAGCACGGGTGGTACG | 0.818 | 0.576 | 0.348 | 0.122 | 1.06 | 1.5 | 0.517 | 0.299
TCTGCTAGGTCAACGATGGTCCGCTAATCTGCTA | 2.94 | 3.75 | 4.7 | 1.2 | 2.3 | 2.56 | 0.713 | -0.413
TAGCCTAGGTCATTCGGCCAGTATAGTACGCATC | 3.12 | 3.81 | 4.13 | 1.7 | 2.52 | 2.66 | 0.61 | 1.6
TCTTGGAGATCAAAGGTTAAGAAAGCCGAAGCCT | 1.18 | 2.07 | 0.819 | 0.202 | 4.66 | 1.4 | -0.671 | -0.245
CGTCCAAGGTCAATGCTTGGTCAGTGAAAGCATT | 4.25 | 6.01 | 6.27 | 3.51 | 4.89 | 3.82 | 2.24 | 2.49
AGAATGAGGTTATACGTAAATCAGGGAAGAAAGT | 0.771 | 1.56 | 1.08 | 1.72 | 2.06 | 2.17 | 0.605 | 0.824
AGAACGAGGGCACGCCGAGTTGATAGCAGAGTAG | 1.2 | 1.96 | 2.36 | 1.75 | 1.47 | 1.96 | -0.089 | 1.81
ATCGAAAGGTCGACGAGGTGATTATACACCGTTT | 2.78 | 4.21 | 3.9 | 1.34 | 4.35 | 3.58 | 0.498 | 1.54
ATATGTAGGTTATCGGGTCATTCTGTTTGCGCAT | 2.91 | 3.37 | 2.21 | 1.77 | 3.44 | 3.38 | 2.96 | 3.53
TCTTATAGATCAAGCAGGTTAAGAAAGCCTGAGT | 0.27 | 0.242 | 0.136 | 1.03 | 0.704 | 0.558 | -0.379 | 0.389
AGTCAAAGTACACTAGGTAACGTAAGATTCAGCT | 0.288 | 0.245 | 0.909 | 1.11 | 0.318 | 0.479 | -0.0974 | 0.127
TCGAGTAGGTTACCAATGGGGCATTCATCTTTCT | 0.835 | 1.03 | 0.586 | 0.151 | 0.759 | 0.223 | -0.282 | -0.179
TGAATGAGGTTAAAGATCAGGAAACGTGGCGTCG | 0.6 | 2.53 | 1.23 | 1.25 | 3.88 | 2.41 | 0.21 | 0.62
TAGCCCAGGTCAGATCGGGCCAGTATACGCTATA | 2.03 | 2.82 | 3.39 | -0.536 | 1.77 | 4.22 | 0.917 | -0.0558
CAAACTAGGTCACCGGAAGGTCAAAGCCCGCATG | 5.35 | 8.33 | 7.37 | 1.48 | 6.03 | 4.42 | 2.96 | 3.25
GCTTACGGTTCAAAGGTTATAGCATGAATAGAAT | 1.54 | 3.57 | 1.39 | 2.62 | 7.16 | 2.59 | 0.09 | 2.52
GATACAGGGTCAGCTAGACGCCAGAGTATGGAAA | 2.32 | 4.41 | 4.12 | 0.957 | 4.21 | 2.43 | 0.221 | 0.722
TAGCCTAGGTCATGGGCCAGGATACCACGCGAAC | 2.85 | 4.26 | 4.49 | -0.534 | 3.86 | 3.22 | 1.33 | 0.424
GCTAGCAGGCCATTTGGGTCACTCACTGACGGGC | 1.96 | 0.722 | 1.04 | 0.199 | 0.604 | 1.73 | 0.972 | 0.0479
GCTCGGAGGACAAGGTCAAAGCTTTGTCCGTAGA | 3.35 | 4.56 | 4.54 | 1.32 | 4.4 | 3.57 | 2.09 | 2.02
CCTCGGAAGACAGAAGGTCAGAGCTGTCCGCTTT | 3.01 | 2.34 | 2.32 | 0.101 | 1.83 | 1.56 | -0.133 | 0.00286
CCTAGCAGGCCAATCTGGGTCTCTCAAGGCTTGA | -0.52 | -0.494 | -0.505 | -0.243 | -0.68 | 0.975 | -0.574 | -0.65
CCTCGGAGGACAGCAGGAGGTCAGAGCTGCCAGA | 3.24 | 3.07 | 2.93 | -0.25 | 1.56 | 2.41 | 0.786 | 0.762
AATACAGGGTCACTAGGCCAGAGCAGGTACGAAT | 3.36 | 5.15 | 5.08 | 2.67 | 5.66 | 3.31 | 1.07 | 2.39
AATACAGGGTCACTAAGCCAGAGTAGGTACGAAT | 3.03 | 5.07 | 4.83 | 2.77 | 5.39 | 3.33 | 1.13 | 2.35
TTTTGTAGATCAAGCAGGTTAAGAAAGCCTGAGT | 0.054 | -0.111 | -0.119 | -0.757 | 0.19 | 0.502 | -0.555 | 0.443
TGAATGAGGTTAAAGATCAGGGAACGTGGCGTCG | 0.677 | 2.23 | 1.12 | 1.61 | 3.81 | 2.5 | 0.44 | 0.484
CGTGCAAGGTCAAGGTCAGTGAAAGAGACTCGAA | 5 | 6.85 | 7.64 | 3.8 | 6.7 | 4.26 | 3.18 | 3.35
